PubChem BioAssay (NCI)
The panel holds about 83,000 compounds, 20% with a hit somewhere; the sample as a whole holds those more often.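 The endpoint reported here, percent growth, reads 100 for growth as untreated, 0 for no net growth and -100 for all cells dead.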 A number with no mark means an inactive call. Activity calls are given as the source filed them. How the source made its calls: active means growth percent below 10; inactive means the rest.

Tests used:
Assay in all cases: NCI-60 one-dose screen, 48 h (100 = growth as untreated, 0 = no growth, -100 = all killed)
Settings in all cases: 10 µM unless noted
T-47D breast = tested on: T-47D breast
BT-549 breast = tested on: BT-549 breast
MDA-MB-435 melanoma = tested on: MDA-MB-435 melanoma
SW-620 colon = tested on: SW-620 colon
MCF7 breast = tested on: MCF7 breast
HCT-116 colon = tested on: HCT-116 colon
HCC-2998 colon = tested on: HCC-2998 colon
KM12 colon = tested on: KM12 colon

| Compound | growth (T-47D breast) | growth (BT-549 breast) | growth (MDA-MB-435 melanoma) | growth (SW-620 colon) | growth (MCF7 breast) | growth (HCT-116 colon) | growth (HCC-2998 colon) | growth (KM12 colon) |
| --- | --- | --- | --- | --- | --- | --- | --- | --- |
| N#Cc1c(N)nnn1Cc1cc(=O)oc2c1ccc1ccccc12 | 92.3% | 99.9% | 105% | 97.7% | 92.6% | 106% | 105% | 103% |
| c1cc2[nH]ncc2cc1-c1nc2ccc3[nH]ncc3c2c2c1CCCC2 | 4.77% (active) | 12% | 2.02% (active) | 9.28% (active) | 21.7% | 0.11% (active) | 13.8% | 13.2% |
| CCCCCCCCCCCCCCCCCCOc1ccccc1CC(=O)NCC[N+]1(C)CCCC1 | 69.9% | 67.2% | 67.4% | 64.7% | 53.1% | 55.9% | 32.7% | 18.9% |
| C[C@]12C=CC(=O)C=C1CCC1C2[C@@H](O)C[C@@]2(C)C1CC[C@]2(O)C(=O)COC(=O)CCC(=O)O (stereo partly drawn) | 111% | 89.7% | 99.9% | 105% | 96.5% | 107% | 110% | 109% |
| CCN(CC)CCCN1C(=O)c2c(c(C)c3c(oc4cc(O)ccc43)c2C)C1=O | 97.7% | 94.8% | -61.1% (active) | -36% (active) | -69.2% (active) | -76.4% (active) | -88.9% (active) | -59.3% (active) |
| COc1cc(-c2nc3cc(Cl)c(Cl)cc3[nH]2)ccc1OCC(=O)N=Nc1c(O)[nH]c2ccc([N+](=O)[O-])cc12 | 66.6% | 98.8% | 81.9% | 82.7% | 74% | 42.6% | 71.8% | 103% |
| CCCCNC(=O)Oc1ccc(/C(=C(/CC)Cc2ccccc2)c2ccc(OCCN3CCCCCC3)cc2)cc1 | -24.9% (active) | 87.3% | 61.5% | 25.1% | 0.876% (active) | -76.3% (active) | 34% | 37.5% |
| O=C(NCCCN1CCOCC1)c1cccc(N2C(=O)/C(=C/c3ccc(F)cc3)SC2=S)c1 | 91.7% | 96.8% | 95.3% | 95.9% | 92.9% | 96.7% | 97.1% | 99.6% |
| O=C(Cn1c2c(c3ccccc31)CCCC2)Nc1ccc(-c2nc3ccccc3s2)cc1 | 80.1% | 115% | 104% | 109% | 30.8% | 125% | 108% | 101% |
| Cc1nc2sc(C(=O)Nc3ccccc3)c(N)c2cc1C(=O)c1ccccc1 | 46.3% | 68.4% | -33.7% (active) | 27.8% | 11.5% | 29.7% | 18.2% | 33.7% |
| CCCCC[C@@H]1Cc2cc(O)c(C(=O)O)c3c2[C@H](C[C@]2(OC[C@@H](CC(=O)[C@@](C)(CC)C(=O)OC)[C@@H]2C)O3)O1 | 98.5% | 121% | 117% | 111% | 99.3% | 111% | 133% | 105% |
| Cc1ccc(C(C(N)=O)C(C(N)=O)c2ccccc2)cc1 (stereo not drawn) | 112% | 113% | 109% | 105% | 112% | 101% | 112% | 105% |
| Cc1ccccc1/C=C1\CN(C(=O)OC(C)(C)C)C/C(=C\c2ccccc2C)C1=O | 51.8% | 70.3% | 12% | 5.37% (active) | 19.2% | -53.9% (active) | 3.27% (active) | -32.8% (active) |
| O=C(COc1ccc(-c2nc3ccccc3[nH]2)cc1)N=Nc1c(O)[nH]c2ccc(Cl)cc12 | 65.4% | 110% | 93.9% | 40.6% | 22.3% | 47.2% | 65.2% | 15.3% |
| CCOC(=O)C#Cc1c(C(=O)OCC)nnn1[C@@H]1O[C@H](CO)[C@H]2OC3(CCCCC3)O[C@H]21 | 13.2% | 94.2% | 79.7% | -70.9% (active) | 8.45% (active) | 66.5% | 85.4% | 94.5% |
| O=C(CCC(=O)N/N=C/c1ccccc1O)N/N=C/c1ccccc1O | 51.5% | 76.5% | 64.8% | 44.8% | 39.9% | 25.9% | 46% | 33% |

| Compound | growth (T-47D breast) | growth (BT-549 breast) | growth (MDA-MB-435 melanoma) | growth (SW-620 colon) | growth (MCF7 breast) | growth (HCT-116 colon) | growth (HCC-2998 colon) | growth (KM12 colon) |
| --- | --- | --- | --- | --- | --- | --- | --- | --- |
| Cn1cccc1C(=O)C1C(c2cccc([N+](=O)[O-])c2)C2C3CCCCC3CN2C12C(=O)Nc1ccc(Cl)cc12 (stereo not drawn) | 36.7% | 53.6% | 56.3% | 54.7% | 34.1% | 14.9% | 64.5% | 42.3% |
| COc1ccc(-c2nnc3n(C)c(=O)c4ccccc4n23)cc1N | 24.2% | 31.2% | -19.6% (active) | 20.3% | 18.6% | 20.2% | 49.7% | 28.3% |
| CS(=O)(=O)C1=CN(CCO)C(=O)N2CCCN=C12 | 102% | 102% | 102% | 93.4% | 104% | 97% | 98.6% | 105% |
| O=[N+]([O-])C1C(c2ccccc2)C12c1ccccc1-c1ccccc12 (stereo not drawn) | 57.6% | -42.3% (active) | -23.1% (active) | 3.12% (active) | 9.88% (active) | -18.8% (active) | -18.8% (active) | 1.09% (active) |
| Cc1oc(-c2ccc(Cl)cc2)nc1/C=C/C(=O)c1ccccc1 | 79.5% | 84.8% | 103% | 104% | 49.9% | 99.5% | 103% | 100% |
| CCCCCCCCCCCCCCCCCCOc1ccccc1CC(=O)OCC[N+]1(C)CCCC1 | 62% | 67% | 23.4% | 21.4% | 32.3% | 29.2% | 3.99% (active) | 13.3% |
| COc1ccc(C2c3sc4c(F)cccc4c3Oc3nc[nH]c(=O)c32)cc1 (stereo not drawn) | 70.5% | 84.6% | 82.1% | 89.7% | 45.7% | 79.9% | 91.7% | 81.7% |
| Oc1c(Cl)cc(Cl)c2ccc(Cn3cc(-c4cc(C(F)(F)F)cc(C(F)(F)F)c4)nn3)nc12 | 33.7% | 66% | 43.5% | 4.61% (active) | 21.2% | 1.78% (active) | 101% | 102% |
| COc1cccc([C@H]2c3[nH]c4ccccc4c3C[C@H]3C(=O)N(CCCCCCC(=O)NO)CC(=O)N23)c1 | 31.5% | 77.9% | 61.2% | 57.4% | 53.7% | 35.3% | 68.2% | 78.9% |
| O=C(CCCCCCN1CC(=O)N2[C@H](c3cc(Br)cs3)c3[nH]c4ccccc4c3C[C@H]2C1=O)NO | 17.3% | 68.1% | 22.6% | 8.76% (active) | 33.2% | 13% | 75.1% | 47.2% |
| CC(C)c1ccc(COCc2cc(CN3CCCC3)c(O)c3ncccc23)cc1 | -7.55% (active) | 13.1% | 20.2% | 3.8% (active) | 7.67% (active) | 5.58% (active) | 14.6% | 14.1% |
| C=C(C)[C@@H]1CC[C@]2(C(=O)NCC#CCN3CCN(C)CC3)CC[C@]3(C)[C@H](CC[C@@H]4[C@@](C)(CCC#N)[C@H](C(=C)C)CC[C@]43C)[C@@H]12 | 34.9% | 78.6% | 54.6% | 45.5% | 50.5% | 26.4% | 25.2% | 45.9% |
| COc1cc(-n2cc(-c3cc(O)c(C/C=C(\C)CCC=C(C)C)c(O)c3)nn2)cc2c1O[C@]1(C)CC[C@@H](O)C(C)(C)[C@H]1C2 | 5.7% (active) | 29% | 16.6% | 11.7% | 7.25% (active) | 8.36% (active) | 10.2% | 15.9% |
| C#Cc1cccc(Nc2ncnc3ccc(-c4cncc(NS(C)(=O)=O)c4)cc23)c1 | -5.8% (active) | 19.2% | 44.8% | 31.1% | 10.9% | 11% | 45.5% | 36.1% |
| CN(C)Cc1ccc(NC(=O)c2cncc(C#Cc3cnc(N)c4ncccc34)c2)cc1F | 105% | 132% | -89.3% (active) | 96.9% | -46% (active) | 81.4% | 91% | -83.3% (active) |
